# The list is not random: actives were taken first. Their share in the collection is about 4.1%.
# DAX1 inh-1 = inhibitors of human orphan nuclear receptor DAX1 (NR0B1). AID 504766. HEK293 Gal4-DAX1 luciferase reporter, luminescence. 0.99% of 340,000 active. P51843. inhibition, % at 6.75 µM;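 active = inhibition above the mean over all tested compounds plus 3 SD, cut at about 4.2% in these data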;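 note: 0% = DAX1-transfected cells with DMSO and 100% = empty-vector control cells with DMSO; inhibition shows as a rise in luminescence from relieved DAX1 repression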
# Target sequence (P51843 207-470 limits assumed): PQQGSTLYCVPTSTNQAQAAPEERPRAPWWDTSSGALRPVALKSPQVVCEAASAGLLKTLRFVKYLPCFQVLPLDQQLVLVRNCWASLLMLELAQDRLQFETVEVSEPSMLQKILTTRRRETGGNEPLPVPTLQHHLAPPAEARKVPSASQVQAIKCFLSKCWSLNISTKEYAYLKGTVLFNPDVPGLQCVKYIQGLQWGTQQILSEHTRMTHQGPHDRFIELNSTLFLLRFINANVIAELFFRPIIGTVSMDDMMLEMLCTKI
# DAX1 inh-2 = inhibitors of DAX1 repression of SF-1 activated StAR promoter; inhibition, % at 6.8 µM; HEK293T StAR-luciferase reporter, SF-1/DAX-1 repression relief; 1.1% of 370,000 active;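 active = inhibition above the mean over all tested compounds plus 3 SD, cut at about 3.6% in these data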;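 note: 0% = DAX-1 cells with DMSO and 100% = cells lacking DAX-1 with DMSO; higher inhibition means more luminescence from relief of DAX-1 repression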
# PolyA inh = blocks polyadenylation in yeast reporter cells; AID 1875; S. cerevisiae SKY197-pL101 polyadenylation reporter, beta-gal luminescence; efflux-impaired pdr1/pdr3 knockout yeast; score 100 = 6 SD above DMSO; activity score, % at 12 µM; 0.02% of 300,000 active;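 active = lowest replicate activity score at least 50, where 100 means six control SD above control mean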;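 note: yeast exposed to compound for 9 h at 30 °C; higher score means more reporter readthrough which indicates perturbed polyadenylation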
# ssDAF-12 act = S. stercoralis DAF-12 activation, primary screen. HEK293 ssDAF-12/GRIP1 lit1-tk-luc reporter, luminescence; % of 3 µM dafachronic acid response. activation, % at 6.8 µM. 1% of 370,000 active. AID 652126;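 active = activation above the mean over all tested compounds plus 3 SD, cut at about 0.9% in these data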;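 note: 0% = DMSO-only wells and 100% = 3 µM delta7-dafachronic acid wells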
# hgDAF-12 ag = hgDAF-12 agonism, primary luciferase screen; 1.8% of 370,000 active; activation, % at 6.8 µM; HEK293 GAL4-hgDAF12 UAS-luciferase reporter, agonist luminescence; normalized to butyrate control;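 active = activation above a cutoff set at the mean of all screened compounds plus 3 SD, cut at about 10% in these data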;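 note: 0% = DMSO wells and 100% = sodium butyrate wells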
# hcDAF-12 act = activates DAF-12 receptor from parasite H. contortus | HEK293 hcDAF-12 lit1-tk-luc reporter, luminescence; 0% DMSO, 100% Δ7-dafachronic acid | activation, % at 6.8 µM | 1.4% of 370,000 active | AID 652067;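 active = activation above the mean of all tested compounds plus 3 SD, cut at about 5.5% in these data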;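 note: 100% = response to 3 µM Δ7-dafachronic acid high control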
# DAX1 conf = confirmation of human DAX1 (NR0B1) inhibitors; shares compounds with DAX1 inh-2; HEK293T StAR-promoter luciferase reporter, SF-1/DAX-1 repression; inhibition, % at 6.8 µM; 87% of 2,400 active;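 active = inhibition above the average of every tested compound plus 3 SD, cut at about 3.8% in these data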;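 note: 0% = DAX-1 cells with DMSO and 100% = no DAX-1 control cells with DMSO; active compounds raise luminescence by relieving repression of the StAR reporter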
# SF1 mutant ctr = nonselective inhibitor or artifact in SF-1 mutant DAX1 counter-screen; shares compounds with DAX1 inh-2; 78% of 2,400 active; HEK293 StAR-luciferase, SF-1 AF2 mutant, luminescence; AID 652136; inhibition, % at 6.8 µM;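 active = inhibition above the mean of all tested compounds plus 3 SD, cut at about 3% in these data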;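 note: 0% = DAX-1 transfected cells with DMSO and 100% = cells without DAX-1 with DMSO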
# LXR ag = activates human LXR-beta, counter-screen for hcDAF-12 agonists; shares compounds with hcDAF-12 act; activation, % at 6.8 µM; HEK293 Gal4-LXR tk-luc reporter, luminescence, 24 h; normalized: DMSO 0%, positive control 100%; 3,400 tested, under 10 active; AID 743027;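 active = mean percent activation of the reporter above a cutoff set as the average over tested compounds plus their standard deviation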
# Target sequence (P55055 whole entry, looked up, the tested form may be a part): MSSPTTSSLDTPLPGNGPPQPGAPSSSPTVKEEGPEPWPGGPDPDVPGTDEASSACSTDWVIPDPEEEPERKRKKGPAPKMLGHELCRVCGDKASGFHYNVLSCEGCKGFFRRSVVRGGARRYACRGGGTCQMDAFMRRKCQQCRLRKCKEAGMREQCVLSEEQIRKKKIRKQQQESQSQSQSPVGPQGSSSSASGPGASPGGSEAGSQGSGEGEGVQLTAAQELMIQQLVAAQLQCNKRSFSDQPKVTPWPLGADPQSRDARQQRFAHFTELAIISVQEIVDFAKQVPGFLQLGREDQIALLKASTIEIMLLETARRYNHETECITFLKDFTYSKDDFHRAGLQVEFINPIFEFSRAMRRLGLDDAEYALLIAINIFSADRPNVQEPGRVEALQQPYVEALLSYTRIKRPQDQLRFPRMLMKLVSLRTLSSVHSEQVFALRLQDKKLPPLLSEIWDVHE
# hcDAF12 ag = confirmation of H. contortus DAF-12 agonists; shares compounds with hcDAF-12 act; HEK293 hcDAF-12 lit1-tk-luc reporter, luminescence; % of Δ7-dafachronic acid response; activation, % at 6.8 µM; 61% of 3,400 active;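 active = mean activation across triplicate tests above the threshold derived from the earlier primary screen, cut at about 5.5% in these data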;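 note: 0% = DMSO only wells and 100% = 3 µM Δ7-dafachronic acid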
# hgDAF12 ag = confirmation of H. glycines DAF-12 agonists; shares compounds with hgDAF-12 ag; HEK293 GAL4-hgDAF12 luciferase reporter, agonist mode; percent of butyrate response; activation, % at 6.8 µM; 80% of 3,300 active; AID 743050;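 active = mean activation over triplicate wells above the hit cutoff derived from the earlier primary screen, cut at about 11% in these data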;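 note: 0% = DMSO low control and 100% = 2 mM sodium butyrate high control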
# LXR ag 2 = LXR-beta agonism as DAF-12 counter-screen | shares compounds with hgDAF-12 ag | HEK293 Gal4-LXR luciferase reporter, 24 h | activation, % at 6.8 µM | 3,300 tested, under 10 active | AID 743051;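 active = mean activation of the triplicate above a set limit carried over from the primary screen, none filed active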
# Numbers without * were called inactive; · = not tested or not shown.
SMILES,DAX1 inh-1,DAX1 inh-2,PolyA inh,ssDAF-12 act,hgDAF-12 ag,hcDAF-12 act,DAX1 conf,SF1 mutant ctr,LXR ag,hcDAF12 ag,hgDAF12 ag,LXR ag 2
Cc1c(C(=O)N2c3ccccc3CC2C)oc2ccccc12 (centres undefined),3,5.3*,-31,2.3*,18*,11*,8.8*,6.1*,1,17*,20*,1
Cc1nc(-c2ccc(C(=O)N3CCOCC3)cc2)cs1,1,0,22,-1,-1,-1,·,·,·,·,·,·
O=C(CCCc1ccccn1)c1ccccc1,1,5.6*,·,0,18*,7.7*,11*,5.8*,1,3,11*,1
CCN(CC)C(=O)CSc1nnc(-c2ccccn2)n1C,·,0,·,-1,2,-1,·,·,·,·,·,·
Nc1c(C(=O)Nc2cccc(F)c2)nnn1-c1ccc2c(c1)OCCO2,-1,4.5*,-8,1,17*,7.0*,16*,5.2*,2,8.4*,18*,1
Cc1cc(C)c2c(N)c(C(=O)Nc3ccc([N+](=O)[O-])cc3)sc2n1,0,1,10,0,2,2,·,·,·,·,·,·
COc1ccc(-c2cc(=O)c3ccc(O)cc3o2)cc1,3,7.8*,·,-1,16*,3,10*,5.7*,·,·,14*,1
CC(=O)Nc1ccc(C(=O)COC(=O)C2CC2C)c(F)c1 (centres undefined),2,11*,·,1.0*,18*,3,10*,4.6*,·,·,10,1
COc1cccc(N2CCN(C(=O)c3ccc(CSc4nc5ccncc5[nH]4)cc3)CC2)c1,-3,-3,-11,-1,-5,-4,·,·,·,·,·,·
CSc1ccc(/C=N/Nc2ccc(Cl)c(C(=O)O)c2)cc1,1,6.7*,-4,0,14*,5,17*,5.9*,·,·,29*,1
COc1ccc2c(=O)c(-c3ccccc3)coc2c1,2,6.2*,-7,0,21*,6.8*,12*,8.2*,1,5,17*,1
Cc1cccc(NC(=O)c2ccc3ccccc3n2)c1C,3,6.4*,-41,2.8*,17*,23*,11*,7.5*,2,19*,25*,1
N/C(=N\N=C\c1cccc(O)c1)c1nonc1N,-1,7.2*,4,3.2*,20*,13*,15*,11*,2,9.0*,17*,1
O=C(Nc1nc(-c2nc3ccccc3s2)cs1)C1CC1,1,8.8*,-3,0,23*,5,13*,6.4*,·,·,15*,1
CC1CCCC(C)N1C(=O)CSc1nnc(-c2cccs2)o1 (centres undefined),2,4.7*,-11,0,18*,5,11*,8.0*,·,·,17*,1
COCc1[nH]nc2c1C(c1cccc(C(F)(F)F)c1)N(c1ccc(OC)cc1)C2=O (centres undefined),·,-1,·,-1,-3,-2,·,·,·,·,·,·
Cc1ccc(-c2nc3ccc(C)cn3c2Cc2ccccn2)cc1,·,5.8*,·,0,14*,3,10*,4.5*,·,·,5,1
COC(=O)c1ccc2nc(-c3ccco3)c(Cc3ccsc3)n2c1,·,-1,·,-1,1,2,·,·,·,·,·,·
c1ccc(-c2cccc(-c3ccccc3)n2)cc1,2,0,-3,-2,0,-2,·,·,·,·,·,·
COc1ccc(C(=O)O/N=C(\N)c2ccccn2)c(OC)c1,-1,2,1,0,6,5,·,·,·,·,·,·
C[C@@H]1CCN(C2CC2)S(=O)(=O)c2ccc(N3CC[C@@H](O)C3)cc2O1,·,-1,·,0,0,-2,·,·,·,·,·,·
COc1ccc(CNS(=O)(=O)CC2NCc3cc(OC)ccc32)cc1 (centres undefined),·,2,·,-1,6,-1,·,·,·,·,·,·
COC(=O)[C@]12C[C@H](CC(=O)NCC3CCCCC3)C(=O)N(Cc3ccco3)C1=C[C@H](C(C)C)O[C@@H]2C1CC1,·,0,·,-2,-1,-1,·,·,·,·,·,·
CC(C)(C)c1ccc(NC(=O)Nc2ccc(OCC(=O)N3CCOCC3)cc2)cc1,0,5.1*,4,-1,15*,6.4*,7.8*,4.5*,·,·,22*,1
O=C(O)C1CCCN1C(=O)c1cccc(Cl)c1 (centres undefined),·,0,·,-1,-2,2,·,·,·,·,·,·
SMILES,DAX1 inh-1,DAX1 inh-2,PolyA inh,ssDAF-12 act,hgDAF-12 ag,hcDAF-12 act,DAX1 conf,SF1 mutant ctr,LXR ag,hcDAF12 ag,hgDAF12 ag,LXR ag 2
O=C(CCCc1ccccc1)Nc1ccc2c(c1)OCCO2,1,6.1*,23,1,22*,8.2*,9.0*,4.9*,1,9.1*,15*,1
COc1ccc(C(C#N)N2N=C(C)CC2c2ccccc2)cc1OC (centres undefined),0,0,-24,0,-2,0,·,·,·,·,·,·
O=C(Nc1ccc2c(c1)OCO2)C(=O)c1c[nH]c2ccccc12,2,18*,-13,1,13*,9.3*,17*,6.5*,·,·,19*,1
Cc1cccc(C(=O)Nc2sc3c(c2C(=O)O)CCC3)c1,-1,-1,4,-1,-5,0,·,·,·,·,·,·
CCOC(=O)[C@]12CCCC3=C1N(CCC3)C(=O)[C@@H](CC(=O)N1CCOCC1)C2,·,-1,·,-1,-2,2,·,·,·,·,·,·
CCOC(=O)CC[C@H](NC(=O)[C@@H]1CC=C[C@@H]2CCN(Cc3ccc(Cl)cc3)C(=O)[C@@H]21)C(=O)OCC,·,·,·,-1,2,-2,·,·,·,·,·,·
Cc1c(C(=O)NC2CCOC2)oc2c(F)cccc12 (centres undefined),3,5.7*,-4,0,14*,5,6.4*,3.3*,·,·,13*,0
COC(=O)C1CN(Cc2cn(CCC3OCCO3)nn2)CCS(=O)(=O)N1Cc1ccc(F)cc1 (centres undefined),·,-1,·,-1,-2,0,·,·,·,·,·,·
O=C(c1cc(-c2cccc(O)c2)on1)N1CCCCC1,1,8.8*,2,0,22*,6.9*,14*,7.1*,2,5,14*,1
